Among all 1,400 compounds or so, about 350 (25%) were called active. About 2% were inconclusive and are not listed. No rule for the calls is given here. Only a sample is shown. Potency and affinity values are given separately.
Assay: C. difficile growth inhibition, confirmation, 4-point retest (AID 1224921);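 also: plate controls were DMSO wells for no effect and levofloxacin 16 µg/mL wells for full effect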
Details: Clostridioides difficile clinical isolate growth, OD600, 24 h, hits give low values; at 30 µM unless noted

Max activity, inactive:
O=C(C[C@H]1C[C@@H]2c3cc(NC(=O)C4CCC4)ccc3O[C@@H]2[C@@H](CO)O1)NCc1ccc2c(c1)OCO2 -8.66% [at 0.5 µM]
COc1ccccc1NC(=O)N[C@@H]1CC[C@@H](CC(=O)N2CCC(Cc3ccccc3)CC2)O[C@@H]1CO -7.56%
CCS(=O)(=O)Nc1ccc2c(c1)C(=O)N(C)C[C@@H](OC)[C@H](C)CN(C(C)=O)[C@@H](C)CO2 -11.1%
C[C@@H]1CCCCO[C@H](CN(C)Cc2ccc(C(=O)O)cc2)[C@H](C)CN([C@H](C)CO)C(=O)c2cc(NC(=O)Nc3ccc4c(c3)OCO4)ccc2O1 -16.4%
C[C@@H]1CN([C@@H](C)CO)S(=O)(=O)c2ccc(C3=CCCCC3)cc2O[C@@H]1CN(C)Cc1cccnc1 23.6%
O=C(Nc1cc(F)ccc1F)N[C@@H]1CC[C@@H](CC(=O)N2CCc3ccccc3C2)O[C@H]1CO 14.6%
CNC[C@@H]1Oc2cc(C#CCOC)ccc2S(=O)(=O)N([C@@H](C)CO)C[C@H]1C -11.1% [at 8 µM]
O=C(N[C@H]1C=C[C@H](CC(=O)N2CCc3ccccc3C2)O[C@H]1CO)C1CC1 -8.59%
C[C@H]1CN([C@@H](C)CO)S(=O)(=O)c2ccc(C#CC3CCCC3)cc2O[C@H]1CN(C)Cc1cccnc1 23.6%
O=C(C[C@@H]1C[C@@H]2c3cc(NC(=O)C4CCC4)ccc3O[C@@H]2[C@H](CO)O1)NCc1cc(F)ccc1F 4.63%
Cc1ccc(-c2ccc3c(c2)O[C@@H](CN(C)Cc2ccncc2)[C@@H](C)CN([C@H](C)CO)S3(=O)=O)cc1 -8.83% [at 8 µM]
C[C@H](CO)N1C[C@H](C)[C@H](CN(C)Cc2ccncc2)Oc2cc(C3=CCCCC3)ccc2S1(=O)=O 33%
C[C@H]1CN([C@@H](C)CO)C(=O)c2ccccc2-c2ccccc2CO[C@H]1CN(C)Cc1cccc(O)c1 7.55%
C[C@H]1CN([C@@H](C)CO)C(=O)c2ccccc2-c2ccccc2CO[C@H]1CN(C)C(=O)CCN(C)C -12.8% [at 35 µM]
C/C=C/c1ccc2c(c1)O[C@H](CN(C)C(=O)Nc1ccc(C(F)(F)F)cc1)[C@@H](C)CN([C@@H](C)CO)S2(=O)=O 32.5% [at 8 µM]
C[C@H]1CN([C@@H](C)CO)C(=O)c2cc(Br)cnc2O[C@@H]1CN(C)C(=O)c1ccccc1 -20% [at 8 µM]
COc1ccc(NC(=O)Nc2cccc3c2O[C@@H](CN(C)C(=O)NC2CCCCC2)[C@H](C)CN([C@@H](C)CO)C3=O)cc1 10.1%
C[C@@H]1CN([C@@H](C)CO)S(=O)(=O)c2ccc(C#Cc3ccccc3F)cc2O[C@H]1CN(C)CC1CCOCC1 35.2%
COc1ccccc1C#Cc1ccc2c(c1)O[C@@H](CN(C)Cc1cccnc1)[C@@H](C)CN([C@@H](C)CO)S2(=O)=O 24.6%
CC(C)NC(=O)N(C)C[C@H]1OCc2ccccc2-c2ccccc2C(=O)N([C@@H](C)CO)C[C@H]1C -14.3%
COc1cccc(C(=O)Nc2ccc3c(c2)OC[C@@H](C)N(C(=O)C2CCCC2)C[C@H](C)[C@@H](OC)CN(C)C3=O)c1 -18.8% [at 8 µM]
CC(C)CC#Cc1ccc2c(c1)O[C@H](CN(C)Cc1ccncc1)[C@@H](C)CN([C@@H](C)CO)S2(=O)=O 23.1%
C[C@H](CO)N1C[C@H](C)[C@H](CN(C)Cc2ccc3c(c2)OCO3)Oc2ncc(-c3cccc(F)c3)cc2C1=O -9.89% [at 8 µM]
N#C[C@H]1[C@H](c2ccc(-c3cccc(F)c3)cc2)[C@@H](CO)N1C(=O)NC1CCCC1 28.5%
CCCC(=O)Nc1ccc2c(c1)C(=O)N(C)C[C@@H](OC)[C@@H](C)CN(Cc1ccccc1)[C@H](C)CO2 9.23%
C[C@H]1CN([C@@H](C)CO)S(=O)(=O)c2ccc(C3=CCCCC3)cc2O[C@H]1CN(C)C(=O)c1ccncc1 14.4%
N#C[C@H]1[C@@H](c2ccc(C#Cc3ccccc3F)cc2)[C@@H](CO)N1C(=O)C1CCCCC1 -9.56%
C[C@@H]1CN([C@@H](C)CO)C(=O)Cc2cc(NC(=O)C3CC3)ccc2O[C@@H]1CN(C)Cc1ccc(-c2ccccc2)cc1 49.5%
O=C(C[C@@H]1CC[C@H]2[C@@H](COC[C@@H](O)CN2Cc2ccc(Cl)cc2)O1)NCc1ccccc1Cl -28.7% [at 1.95 µM]
COc1cccc(NC(=O)N[C@H]2CC[C@H](CC(=O)N3CCCCC3)O[C@@H]2CO)c1 17.5%
O=C(C[C@H]1CC[C@@H]2[C@H](COC[C@H](O)CN2Cc2ccc(Cl)cc2)O1)NCc1ccccc1Cl 32% [at 8 µM]
C[C@@H]1CN([C@@H](C)CO)S(=O)(=O)c2ccc(C3=CCCCC3)cc2O[C@H]1CN(C)Cc1cccnc1 15.4%
CNC[C@H]1Oc2cc(C#CCC3CCCC3)ccc2S(=O)(=O)N([C@@H](C)CO)C[C@@H]1C 29.2% [at 8 µM]
CO[C@@H]1CN(C)C(=O)c2cc(NC(=O)Nc3cccc(F)c3)ccc2OC[C@@H](C)N(C)C[C@H]1C -12.5%
O=C(Nc1ccc(F)cc1)Nc1ccc2c(c1)[C@@H]1C[C@H](CC(=O)N3CCCCC3)O[C@@H](CO)[C@@H]1O2 -6.91%
CC(C)C#Cc1ccc2c(c1)O[C@@H](CN(C)Cc1ccncc1)[C@H](C)CN([C@H](C)CO)S2(=O)=O 6.91% [at 1.95 µM]
COc1cccc(NC(=O)N[C@H]2C=C[C@@H](CC(=O)NCc3ccncn3)O[C@H]2CO)c1 -10.2% [at 1.95 µM]
C[C@H]1CN([C@@H](C)CO)S(=O)(=O)c2ccc(C3=CCCC3)cc2O[C@@H]1CN(C)Cc1ccncc1 -16.8% [at 1.95 µM]
CCCN1C[C@H](C)[C@H](OC)CN(C)C(=O)c2ccc(NC(=O)c3ccc(F)cc3)cc2OC[C@@H]1C -9.18%
COc1cccc(-c2ccc3c(c2)O[C@@H](CN(C)Cc2ccncc2)[C@H](C)CN([C@H](C)CO)S3(=O)=O)c1 19.2%
CO[C@H]1CN(C)C(=O)c2cc(NC(=O)c3ccc(-c4ccccc4)cc3)ccc2OC[C@H](C)NC[C@H]1C 27.6% [at 8 µM]
O=C(Cc1ccccc1)N[C@@H]1CC[C@@H](CC(=O)N2CCOCC2)O[C@H]1CO -16.6% [at 8 µM]
O=C(Cc1ccccc1)N[C@H]1CC[C@@H](CC(=O)N2CCOCC2)O[C@@H]1CO -8.53% [at 8 µM]
CO[C@@H]1CN(C)C(=O)c2cc(NC(=O)Nc3ccccc3F)ccc2OC[C@@H](C)N(CCC(F)(F)F)C[C@H]1C 10.2%
CC(C)C(=O)Nc1ccc2c(c1)C(=O)N(C)[C@H]1CC[C@@H](CC(=O)NCc3ccccc3F)O[C@@H]1CO2 -12.2% [at 8 µM]
CNC[C@@H]1Oc2ncc(-c3ccc(OC)cc3)cc2C(=O)N([C@H](C)CO)C[C@H]1C 28.1%
CO[C@@H]1CN(C)C(=O)c2ccc(NC(=O)c3ccccc3F)cc2OC[C@@H](C)N(CC2CC2)C[C@H]1C -10.7% [at 1.95 µM]
CCCC(=O)Nc1ccc2c(c1)C(=O)N(C)C[C@H](OC)[C@@H](C)CN(Cc1ccccc1)[C@@H](C)CO2 22.4%
C[C@H]1CN([C@@H](C)CO)C(=O)c2cc(C3=CCCCC3)cnc2O[C@@H]1CN(C)C(=O)c1cccc(F)c1 21.2%
CC(=O)N(C)C[C@H]1Oc2ncc(-c3ccc(C(=O)N(C)C)cc3)cc2C(=O)N([C@@H](C)CO)C[C@H]1C -3.53% [at 1.95 µM]
O=C(Cc1ccccc1)N[C@@H]1CC[C@H](CC(=O)N2CCOCC2)O[C@H]1CO -12.9%
O=C(Cc1ccccc1)N[C@H]1CC[C@H](CC(=O)N2CCOCC2)O[C@@H]1CO -10.8%
CCC(=O)N(C)C[C@H]1Oc2ncc(-c3ccc(C(=O)N(C)C)cc3)cc2C(=O)N([C@H](C)CO)C[C@@H]1C 21.8% [at 8 µM]
COCC(=O)Nc1ccc2c(c1)OC[C@@H](C)N(C(=O)c1ccccc1F)C[C@H](C)[C@@H](OC)CN(C)C2=O -10.4% [at 35 µM]
Cc1ccccc1-c1ccc2c(c1)O[C@H](CN(C)Cc1ccncc1)[C@@H](C)CN([C@@H](C)CO)S2(=O)=O 7.76%
C[C@H]1CN([C@@H](C)CO)S(=O)(=O)c2ccc(C#CC3CCCCC3)cc2O[C@@H]1CN(C)Cc1cccnc1 26.3% [at 1.95 µM]
C/C=C/c1cnc2c(c1)C(=O)N([C@@H](C)CO)C[C@H](C)[C@@H](CN(C)Cc1ccc(F)cc1)O2 -8.42% [at 8 µM]
CC(C)CC#Cc1ccc2c(c1)O[C@@H](CN(C)C(=O)C1CCCCC1)[C@@H](C)CN([C@@H](C)CO)S2(=O)=O 27.1%
O=C(Nc1ccc2c(c1)[C@H]1C[C@@H](CC(=O)N3CCc4ccccc4C3)O[C@@H](CO)[C@H]1O2)c1ccc2c(c1)OCO2 -27.9% [at 8 µM]
CCCC#Cc1ccc2c(c1)O[C@@H](CN(C)Cc1cccnc1)[C@@H](C)CN([C@H](C)CO)S2(=O)=O 35.5%

From PubChem BioAssay AID1224921 (Broad Institute, 2016)
